# Reference: the supplement of paper PMC8728848
# This excerpt belongs to a sample that is enriched for the strongest signals.
# Assays:
# Assay in all cases: glycan array binding signal (z-score within array); higher = stronger binding
# Settings in all cases: glycan notation: IUPAC condensed, linker removed
# Gal3S6S(b1-4)GlcNAc = target: Gal3S6S(b1-4)GlcNAc
# Method in brief: (§1)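 Columns mapping to the same glycan were averaged after glycan names were converted to IUPAC-condensed notation. The data come from 3228 arrays in the Consortium for Functional Glycomics database, limited to those with an available protein sequence. Binding is reported as a within-array Z-score averaged across arrays of one protein sequence and across linkers.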
# Gal6S(b1-4)GlcNAc6S = target: Gal6S(b1-4)GlcNAc6S
# Method in brief: as §1
# [1] = target: Glc(a1-4)Glc(a1-4)Glc(a1-4)Glc
# Method in brief: as §1
# GlcA(b1-3)GlcNAc = target: GlcA(b1-3)GlcNAc
# Method in brief: as §1
# [2] = target: GlcA3S(b1-3)Gal(b1-4)GlcNAc(b1-2)Man
# Method in brief: as §1
# [3] = target: GlcNAc(a1-4)Gal(b1-3)GlcNAc
# Method in brief: as §1
# [4] = target: GlcNAc(a1-4)Gal(b1-4)GalNAc
# Method in brief: as §1
# [5] = target: GlcNAc(a1-4)Gal(b1-4)GlcNAc
# Method in brief: as §1
# [6] = target: GlcNAc(a1-4)Gal(b1-4)GlcNAc(b1-3)Gal(b1-4)Glc
# Method in brief: as §1
# [7] = target: GlcNAc(a1-4)Gal(b1-4)GlcNAc(b1-3)Gal(b1-4)GlcNAc
# Method in brief: as §1
# [8] = target: GlcNAc(a1-4)Gal(b1-4)GlcNAc(b1-3)Gal(b1-4)GlcNAc(b1-3)Gal(b1-4)GlcNAc
# Method in brief: as §1
# [9] = target: GlcNAc(a1-4)Gal(b1-4)GlcNAc(b1-3)Gal(b1-4)[Fuc(a1-3)]GlcNAc(b1-3)Gal(b1-4)[Fuc(a1-3)]GlcNAc
# Method in brief: as §1
# [10] = target: GlcNAc(b1-3)[GlcNAc(b1-6)]Gal(b1-4)GlcNAc
# Method in brief: as §1
# [11] = target: GlcNAc(b1-6)Gal(b1-4)GlcNAc
# Method in brief: as §1
# Kdn(a2-3)Gal(b1-3)GlcNAc = target: Kdn(a2-3)Gal(b1-3)GlcNAc
# Method in brief: as §1
# [12] = target: Man(a1-2)Man(a1-3)[Man(a1-2)Man(a1-6)]Man(a1-6)[Man(a1-2)Man(a1-2)Man(a1-3)]Man(b1-4)GlcNAc(b1-4)GlcNAc
# Method in brief: as §1
# [13] = target: Neu5Ac(a2-3)Gal(b1-3)GlcNAc(b1-2)[Neu5Ac(a2-3)Gal(b1-3)GlcNAc(b1-4)]Man(a1-6)[Neu5Ac(a2-3)Gal(b1-3)GlcNAc(b1-2)Man(a1-3)]Man(b1-4)GlcNAc(b1-4)GlcNAc
# Method in brief: as §1
# [14] = target: Neu5Ac(a2-3)Gal(b1-3)[Fuc(a1-4)]GlcNAc(b1-3)Gal(b1-4)[Fuc(a1-3)]GlcNAc
# Method in brief: as §1
# [15] = target: Neu5Ac(a2-3)Gal(b1-4)GlcNAc(b1-2)Man(a1-3)[Neu5Ac(a2-6)Gal(b1-4)GlcNAc(b1-2)Man(a1-6)]Man(b1-4)GlcNAc(b1-4)GlcNAc
# Method in brief: as §1
# [16] = target: Neu5Ac(a2-3)Gal(b1-4)GlcNAc(b1-3)Gal(b1-4)GlcNAc(b1-3)GalNAc
# Method in brief: as §1
# [17] = target: Neu5Ac(a2-3)Gal6S(b1-4)GlcNAc
# Method in brief: as §1
# Neu5Ac(a2-6)Gal = target: Neu5Ac(a2-6)Gal
# Method in brief: as §1
# [18] = target: Neu5Ac(a2-8)Neu5Ac(a2-3)[GalNAc(b1-4)]Gal(b1-4)Glc
# Method in brief: as §1
# [19] = target: Neu5Gc(a2-3)Gal(b1-4)GlcNAc
# Method in brief: as §1
# [20] = target: Neu5Gc(a2-6)Gal(b1-4)GlcNAc
# Method in brief: as §1
# [21] = target: Neu5Gc(a2-8)Neu5Ac(a2-3)Gal(b1-4)GlcNAc
# Method in brief: as §1
# [22] = target: Neu5Gc(a2-8)Neu5Gc(a2-3)Gal(b1-4)GlcNAc(b1-3)Gal(b1-4)GlcNAc
# Method in brief: as §1
binder,measurement,setting,value
rEtpA (Escherichia coli) (protein) MNRIYKLKFDKRRNELVVVSEITTGVGNAKATGSVEGEKSPRRGVRAMALSLLSGMMIMAHPAMSANLPTGGQIVAGSGSIQTPSGNQMNIHQNSQNMVANWNSFDIGKGNTVQFDQPSSSAVALNRVVGGGESQIMGNLKANGQVFLVNPNGVLFGEGASVSTSGFVASTRDIKNDDFMNRRYTFSGGQKAGAAIVNQGELTTNAGGYIVLAADRVSNSGTIRTPGGKTVLAASERITLQLDNGGLMSVQVTGDVVNALVENRGLVSARDGQVYLTALGRGMLMNTVLNVSGVVEASGMHRQDGNIVLDGGDSGVVHLSGTLQADNASGQGGKVVVQGKNILLDKGSNITATGGQGGGEVYVGGGWQGKDSNIRNADKVVMQGGARIDVSATQQGNGGTAVLWSDSYTNFHGQISAKGGETGGNGGRVETSSHGNLQAFGTVSASAKKGKAGNWLLDSADITIVNGSNVSKTETTQSPPHTQFAPTAAGSAVSNTSINNRLNNGTSVTILTHRTRTGTAQGGNITVNAAINKSNGSDVNLTLQAGGNITVNNSITSTEGKLNVNLSGARTSNGSITISNNANITTNGGDITVGTTNTSNRVNISINNTTLNASNGNIQLTGTGTDSGILFAGNNRLTASNIALTGNSTSGNAINLTGTATLNATNNITLTGSSTSGNAINLKGNNTLTASNITLTGESTSGNAINLTDTTGTTTLNATNNITMQGTRVQIKHSNITAGNFALNATVAGSEISNTTLTATNNINLAAKTNSASSGVYLKDARITSTNGSITANGTATANGKATHLDGNVTLNASNGRIKLTGNGHGSASGILFAGNNRLTASNIALTGNSTSGNAINLTGTATLNATNDITLTGSSTSGNAINLTGTATLNATNNITLTGSSTSGNAINLKGNNTLTASNITLTGESTSGNAINLTDTTGTTTLNATNNITMQGTRVQIKHSNITAGNFALNATVAGSEISNTTLTATNNINLAAKTNSASSGVYLKDARITSTNGSITANGTATANGKATHLDGNVTLNASNGRIKLTGNGHGSASGILFAGNNRLTASNIALTGNSTSGNAINLTGTATLNATNDITLTGSSTSGNAINLTGTATLNATNNITLTGSSTSGNAINLKGNNTLTASNITLTGESTSGNAINLTDTTGTTTLNATNNITMQGTRVQIKHSNITAGNFALNATVAGSEISNTTLTATNNINLAAKTNSASSGVYLKDARITSTNGSITANGTATANGKATHLDGNVTLNASNGRIKLTGNGHGSASGILFAGNNRLTASNIALTGNSTSGNAINLTGTATLNATNDITLTGSSTSGNAINLTGTATLNATNNITLTGSSTSGNAINLKGNNTLTASNITLTGESTSGNAINLTDTTGTTTLNATNNITMQGTRVQIKHSNITAGNFALNATVAGSEISNTTLTATNNINLAAKTNSASSGVYLKDARITSTNGSITTNGTATANGKATHLDGNVTLNASNGRIKLTGNGHGSASGILFAGNNRLTASNIALTGNSTSGNAINLTGTATLNATNDITLTGSSTSGNAINLTGTATLNATNNITLTGSSTSGNAINLKGNNTLTASNITLTGESTSGNAINLTDTTGTTTLNATNNITMQGTRVQIKHSNITAGNFALNATVAGSEISNTTLTATNNINLAAKTNSASSGVYLKDARITSTNGSITANGTAPANDNATYLDGNVTLNASNGSIKLTGNGNGSTSGILFAGNNTLTASNITLTGNSEVYWQKLGPEQKLISEEDLNSAVDHHHHHH,glycan array binding signal (z-score),Gal3S6S(b1-4)GlcNAc,-0.028
same,glycan array binding signal (z-score),Gal6S(b1-4)GlcNAc6S,0.353
same,glycan array binding signal (z-score),[1],1.05
same,glycan array binding signal (z-score),GlcA(b1-3)GlcNAc,-0.337
same,glycan array binding signal (z-score),[2],-0.154
same,glycan array binding signal (z-score),[3],2.45
same,glycan array binding signal (z-score),[4],10.8
same,glycan array binding signal (z-score),[5],5.29
same,glycan array binding signal (z-score),[6],4.48
same,glycan array binding signal (z-score),[7],7.75
same,glycan array binding signal (z-score),[8],10.9
same,glycan array binding signal (z-score),[9],6.35
same,glycan array binding signal (z-score),[10],-0.354
same,glycan array binding signal (z-score),[11],-0.395
same,glycan array binding signal (z-score),Kdn(a2-3)Gal(b1-3)GlcNAc,0.581
same,glycan array binding signal (z-score),[12],-0.275
same,glycan array binding signal (z-score),[13],-0.163
same,glycan array binding signal (z-score),[14],-0.21
same,glycan array binding signal (z-score),[15],-0.305
same,glycan array binding signal (z-score),[16],-0.38
same,glycan array binding signal (z-score),[17],0.188
same,glycan array binding signal (z-score),Neu5Ac(a2-6)Gal,8.28
same,glycan array binding signal (z-score),[18],0.026
same,glycan array binding signal (z-score),[19],-0.194
same,glycan array binding signal (z-score),[20],0.192
same,glycan array binding signal (z-score),[21],-0.108
same,glycan array binding signal (z-score),[22],-0.353
